Results reported in PubChem BioAssay (NCI).
The panel holds about 83,000 compounds, 20% with a hit somewhere; the sample as a whole holds those more often.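 Values shown are percent growth following 48 h exposure of cells in 96-well plates to a single concentration of compound; below 10 was considered active.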 Values without a mark were called inactive. The source made the active and inactive calls.

Tests used:
Assay in all cases: NCI-60 one-dose screen, 48 h (100 = growth as untreated, 0 = no growth, -100 = all killed)
Conditions in all cases: 10 µM
[1] = system: SR leukemia
[2] = system: OVCAR-8 ovarian
[3] = system: OVCAR-5 ovarian
[4] = system: OVCAR-4 ovarian
[5] = system: SK-OV-3 ovarian
[6] = system: IGROV1 ovarian
[7] = system: OVCAR-3 ovarian
[8] = system: HS 578T breast
[9] = system: NCI/ADR-RES ovarian
[10] = system: T-47D breast
[11] = system: BT-549 breast
[12] = system: MDA-MB-435 melanoma
[13] = system: SW-620 colon
[14] = system: MCF7 breast
[15] = system: HCT-116 colon
[16] = system: HCC-2998 colon
[17] = system: KM12 colon

## CC1=CC2C(C(O)CC3(C)C2CC(C)C32OCOC23COCO3)C2(C)C/C(=C/O)C(=O)C=C12 (centres undefined)
[1]
  growth: -38.8% (active)
[2]
  growth: 43.8%
[3]
  growth: 63.2%
[4]
  growth: 35.8%
[5]
  growth: 48.5%
[6]
  growth: 70.9%
[7]
  growth: 10.8%
[8]
  growth: 83.4%
[9]
  growth: 17.3%
[10]
  growth: 24.3%
[11]
  growth: 51.2%
[12]
  growth: 7.68% (active)
[13]
  growth: 5.28% (active)
[14]
  growth: 5.37% (active)
[15]
  growth: -70.2% (active)
[16]
  growth: 35%
[17]
  growth: 12%

## COc1ccc(-c2nn(-c3cccc(Cl)c3)cc2-c2cc(-c3cccs3)[nH]c(=S)n2)cc1
[1]
  growth: 32.6%
[2]
  growth: 48.3%
[3]
  growth: 83.1%
[4]
  growth: 60.4%
[5]
  growth: 83%
[6]
  growth: 50.7%
[7]
  growth: 57.8%
[8]
  growth: 62.7%
[9]
  growth: 47.4%
[10]
  growth: 41.6%
[11]
  growth: 46.7%
[12]
  growth: 33.5%
[13]
  growth: 61.4%
[14]
  growth: 34.1%
[15]
  growth: 20.4%
[16]
  growth: 37.4%
[17]
  growth: 27.5%

## C/C(=C/CCC(C)[C@@H]1CC[C@]2(C)C3=C(CC[C@@]12C)[C@@]1(C)CCC(=O)C(C)(C)[C@@H]1CC3)C(=O)O (some centres undefined)
[1]
  growth: -27.8% (active)
[2]
  growth: -21.9% (active)
[3]
  growth: -75.6% (active)
[4]
  growth: -70.2% (active)
[5]
  growth: -97.5% (active)
[6]
  growth: -87% (active)
[7]
  growth: -96% (active)
[8]
  growth: -37.3% (active)
[9]
  growth: -52.8% (active)
[10]
  growth: -48.9% (active)
[11]
  growth: -90.8% (active)
[12]
  growth: -75% (active)
[13]
  growth: -85.2% (active)
[14]
  growth: -54.8% (active)
[15]
  growth: -93.1% (active)
[16]
  growth: -85.3% (active)
[17]
  growth: -87.6% (active)

## CCOC(=O)c1sc2ncnc(Nc3ccc(NC(=O)Nc4ccc(Cl)cc4)cc3)c2c1C
[1]
  growth: 44.3%
[2]
  growth: 38.7%
[3]
  growth: 99.2%
[4]
  growth: 53.4%
[5]
  growth: 74.6%
[6]
  growth: 92.3%
[7]
  growth: 62.9%
[8]
  growth: 41.4%
[9]
  growth: 37.2%
[10]
  growth: 45.4%
[11]
  growth: 61.8%
[12]
  growth: 59.4%
[13]
  growth: 63.7%
[14]
  growth: 52.1%
[15]
  growth: 17%
[16]
  growth: 90.3%
[17]
  growth: 55.3%

## COc1ccc(-c2nn(-c3cccc(Cl)c3)cc2-c2cc(-c3ccccc3)[nH]c(=O)c2C#N)cc1
[1]
  growth: 64.8%
[2]
  growth: 26.3%
[3]
  growth: 94.1%
[4]
  growth: 31%
[5]
  growth: -47.3% (active)
[6]
  growth: 49.4%
[7]
  growth: 25.8%
[8]
  growth: 23.5%
[9]
  growth: 37.8%
[10]
  growth: 27.6%
[11]
  growth: 3.07% (active)
[12]
  growth: 81.5%
[13]
  growth: 67.7%
[14]
  growth: 52.9%
[15]
  growth: 15.6%
[16]
  growth: 49.9%
[17]
  growth: 69.8%

## CC(C)(C)OC(=O)N1CCc2c(sc3ncnc(N/N=C/c4ccccc4Br)c23)C1
[1]
  growth: 39.4%
[2]
  growth: 71.6%
[3]
  growth: 78.3%
[4]
  growth: 72.9%
[5]
  growth: 114%
[6]
  growth: 68.6%
[7]
  growth: 62.9%
[8]
  growth: 98.7%
[9]
  growth: 71.6%
[10]
  growth: 41.5%
[11]
  growth: 92.3%
[12]
  growth: 77.9%
[13]
  growth: 55%
[14]
  growth: -12% (active)
[15]
  growth: 41.6%
[16]
  growth: 92.3%
[17]
  growth: 92.1%

## CCOC(=O)CSc1nc(-c2cc(OC)ccc2OC)cc(-c2ccc(OC)cc2)c1C#N
[1]
  growth: 69.7%
[2]
  growth: 82.4%
[3]
  growth: 97.3%
[4]
  growth: 101%
[5]
  growth: 85%
[6]
  growth: 55.4%
[7]
  growth: 95.4%
[8]
  growth: 90.2%
[9]
  growth: 81.6%
[10]
  growth: 65.6%
[11]
  growth: 86%
[12]
  growth: 86.6%
[13]
  growth: 92.1%
[14]
  growth: 71.7%
[15]
  growth: 67.3%
[16]
  growth: 85.5%
[17]
  growth: 71.3%

## COc1ccc(-c2cc(-c3ccc(Cl)cc3)nc(SCCCC(=O)NO)n2)cc1
[1]
  growth: 22.8%
[2]
  growth: 8.07% (active)
[3]
  growth: 24.5%
[4]
  growth: 18.2%
[5]
  growth: 5.99% (active)
[6]
  growth: 2.96% (active)
[7]
  growth: -1.93% (active)
[8]
  growth: 37.9%
[9]
  growth: -33.6% (active)
[10]
  growth: 8.24% (active)
[11]
  growth: 26.1%
[12]
  growth: 18.1%
[13]
  growth: 14.2%
[14]
  growth: 0.343% (active)
[15]
  growth: 8.41% (active)
[16]
  growth: -10% (active)
[17]
  growth: 18%

## O=C1c2ccccc2-c2c1c1cccnc1c(=O)n2C[C@H](O)CO
[1]
  growth: 11.6%
[2]
  growth: 58.7%
[3]
  growth: 104%
[4]
  growth: 92.5%
[5]
  growth: 60.3%
[6]
  growth: 50.4%
[7]
  growth: 79.6%
[8]
  growth: 85.1%
[9]
  growth: 88.1%
[10]
  growth: 59.6%
[11]
  growth: 61.7%
[12]
  growth: 87.5%
[13]
  growth: 49.9%
[14]
  growth: 25.5%
[15]
  growth: 38.5%
[16]
  growth: 79.7%
[17]
  growth: 62.1%

## Cc1cc(O)ccc1C1=NN(c2ccc(S(C)(=O)=O)cc2)C(=O)CC1
[1]
  growth: 12.3%
[2]
  growth: 92.3%
[3]
  growth: 98.1%
[4]
  growth: 98%
[5]
  growth: 85%
[6]
  growth: 43.5%
[7]
  growth: 65.1%
[8]
  growth: 86.9%
[9]
  growth: 40.6%
[10]
  growth: 84.8%
[11]
  growth: 58.2%
[12]
  growth: -8.25% (active)
[13]
  growth: 46.6%
[14]
  growth: 82.8%
[15]
  growth: 52.4%
[16]
  growth: 78.6%
[17]
  growth: 47.6%

## CCCCN(CCCC)C(=O)[C@H](CC)[C@@H]1CC[C@@H](C)[C@@H]([C@H](C)[C@@H](O)[C@@H](C)C(=O)[C@H](CC)C2O[C@]3(C=C[C@@H](O)[C@]4(CC[C@@](C)([C@H]5CC[C@](O)(CC)[C@H](C)O5)O4)O3)[C@H](C)C[C@@H]2C)O1 (some centres undefined)
[1]
  growth: 27%
[2]
  growth: 12.5%
[3]
  growth: 24%
[4]
  growth: 9.88% (active)
[5]
  growth: -8.58% (active)
[6]
  growth: 20.1%
[7]
  growth: 4.13% (active)
[8]
  growth: 14.5%
[9]
  growth: 25.4%
[10]
  growth: 5.04% (active)
[11]
  growth: 8.46% (active)
[12]
  growth: 4.48% (active)
[13]
  growth: 9.41% (active)
[14]
  growth: -14.1% (active)
[15]
  growth: 2.55% (active)
[16]
  growth: 2.49% (active)
[17]
  growth: 20.6%

## COc1ccc(C(=O)CSc2nc(-c3cc(OC)ccc3OC)cc(-c3ccc(OC)cc3)c2C#N)cc1
[1]
  growth: 90.1%
[2]
  growth: 105%
[3]
  growth: 85.8%
[4]
  growth: 98.1%
[5]
  growth: 87.1%
[6]
  growth: 102%
[7]
  growth: 97%
[8]
  growth: 103%
[9]
  growth: 45.1%
[10]
  growth: 85.7%
[11]
  growth: 89.9%
[12]
  growth: 100%
[13]
  growth: 110%
[14]
  growth: 101%
[15]
  growth: 94%
[16]
  growth: 108%
[17]
  growth: 92.1%

## COC(=O)C1OC1c1cc([N+](=O)[O-])ccc1OC (centres undefined)
[1]
  growth: 84.4%
[2]
  growth: 105%
[3]
  growth: 105%
[4]
  growth: 101%
[5]
  growth: 92.1%
[6]
  growth: 93%
[7]
  growth: 109%
[8]
  growth: 111%
[9]
  growth: 101%
[10]
  growth: 70%
[11]
  growth: 107%
[12]
  growth: 107%
[13]
  growth: 107%
[14]
  growth: 89.3%
[15]
  growth: 102%
[16]
  growth: 96.1%
[17]
  growth: 99.3%

## COc1ccc(-c2cc(-c3ccc(OC)c(OC)c3)nc(SCCCC(=O)NO)n2)cc1
[1]
  growth: 15.1%
[2]
  growth: 10.4%
[3]
  growth: 15.9%
[4]
  growth: 13.1%
[5]
  growth: -21.3% (active)
[6]
  growth: -25.1% (active)
[7]
  growth: -24% (active)
[8]
  growth: 4.08% (active)
[9]
  growth: -34.7% (active)
[10]
  growth: 4.26% (active)
[11]
  growth: 8.08% (active)
[12]
  growth: 1.23% (active)
[13]
  growth: 2.56% (active)
[14]
  growth: -22% (active)
[15]
  growth: 0.272% (active)
[16]
  growth: -15.7% (active)
[17]
  growth: 15.7%

## Cc1ccc(C(=O)/C=C/c2ccccc2)s1
[1]
  growth: 88.3%
[2]
  growth: 111%
[3]
  growth: 110%
[4]
  growth: 133%
[5]
  growth: 130%
[6]
  growth: 79.4%
[7]
  growth: 89.6%
[8]
  growth: 106%
[9]
  growth: 113%
[10]
  growth: 141%
[11]
  growth: 99%
[12]
  growth: 98.5%
[13]
  growth: 100%
[14]
  growth: 40%
[15]
  growth: 60.4%
[16]
  growth: 101%
[17]
  growth: 92.8%

## O=C(Nc1ccccc1)Nc1ncnc2c1ncn2-c1ccccc1
[1]
  growth: 70.8%
[2]
  growth: 55.3%
[3]
  growth: 83.2%
[4]
  growth: -3.77% (active)
[5]
  growth: 44.3%
[6]
  growth: 78.5%
[7]
  growth: 73.7%
[8]
  growth: 50.1%
[9]
  growth: 66.1%
[10]
  growth: 51.3%
[11]
  growth: 89.4%
[12]
  growth: 84.8%
[13]
  growth: 94%
[14]
  growth: 78.9%
[15]
  growth: 29.2%
[16]
  growth: 92.6%
[17]
  growth: 87.4%

## O=c1cn[nH]c2ccc(Br)cc12
[1]
  growth: 89.4%
[2]
  growth: 98.8%
[3]
  growth: 108%
[4]
  growth: 109%
[5]
  growth: 98.6%
[6]
  growth: 102%
[7]
  growth: 105%
[8]
  growth: 99.4%
[9]
  growth: 105%
[10]
  growth: 83%
[11]
  growth: 105%
[12]
  growth: 111%
[13]
  growth: 103%
[14]
  growth: 105%
[15]
  growth: 97.8%
[16]
  growth: 108%
[17]
  growth: 98.7%
